Values joined by “and” are separate entries in the source; they are usually repeats but may differ in a detail not shown here. Equal entries are not always repeated. Some structures have more than one record in an assay (separate samples or runs), and their calls can disagree. Active and inactive are the calls of the source. The calls were made as follows: active = hit-call score of the fitted dose curve at least 0.9, where 1 is the maximum; inactive = score below 0.9.
Experiments:
[1] = BSK_hDFCGF_SRB: Viability Assessment in the BioMAP Diversity Plus: hDFCGF Assay (AID 2283061); conditions: primary human foreskin fibroblasts;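 also: cells exposed to compound for 24 h before the read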
How it was run: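 SRB-based viability read on primary human skin fibroblasts at 24 h: TCA fixation, 0.1% dye, 560 nm. Gain or loss of signal is fitted against the DMSO negative control.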

[2] = read-out: TIMP metallopeptidase inhibitor 1 (TIMP1), TIMP1 (gene 7076); test: BSK_hDFCGF_TIMP1: BioMAP Diversity Plus: hDFCGF Assay for TIMP metallopeptidase inhibitor 1 (TIMP1) Biomarker Activity (AID 2283062); conditions: primary human foreskin fibroblasts; actives raise or lower the signal
How it was run: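 Bidirectional curve fitting against DMSO baseline yielded this endpoint, based on ELISA detection of TIMP-1 in primary human foreskin fibroblasts exposed to compound for 24 h.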

[3] = read-out: Monokine induced gamma interferon (MIG), CXCL9 (gene 4283); test: BSK_hDFCGF_MIG: BioMAP Diversity Plus: hDFCGF Assay for Monokine induced gamma interferon (MIG) Biomarker Activity (AID 2283063); conditions: primary human foreskin fibroblasts; actives raise or lower the signal
How it was run: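 Endpoint derived by bidirectional fitting relative to DMSO; MIG quantified via ELISA in primary human foreskin fibroblasts harvested 24 h after dosing.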

[4] = read-out: Matrix Metallopeptidase 1 (MMP1), MMP1 (gene 4312); test: BSK_hDFCGF_MMP1: BioMAP Diversity Plus: hDFCGF Assay for Matrix Metallopeptidase 1 (MMP1) Biomarker Activity (AID 2283064); conditions: primary human foreskin fibroblasts; actives raise or lower the signal
How it was run: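 Primary human foreskin fibroblasts exposed to chemicals for 24 h; MMP1 measured by ELISA. Cytotoxicity tracked by SRB staining in parallel cultures; bidirectional fit relative to DMSO.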

[5] = read-out: Vascular cell adhesion molecule 1 (VCAM1), VCAM1 (gene 7412); test: BSK_hDFCGF_VCAM1: BioMAP Diversity Plus: hDFCGF Assay for Vascular cell adhesion molecule 1 (VCAM1) Biomarker Activity (AID 2283065); conditions: primary human foreskin fibroblasts; actives raise or lower the signal;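 as to AC50: VCAM-1 protein level quantified by ELISA after 24 h chemical exposure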
How it was run: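 Measured after 24 h chemical treatment of primary human skin fibroblasts, VCAM-1 was detected by ELISA and concentration-response analysed in both directions versus DMSO vehicle.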

[6] = read-out: Plasminogen activator inhibitor-1 (PAI1), SERPINE1 (gene 5054); test: BSK_hDFCGF_PAI1: BioMAP Diversity Plus: hDFCGF Assay for Plasminogen activator inhibitor-1 (PAI1) Biomarker Activity (AID 2283066); conditions: primary human foreskin fibroblasts; actives raise or lower the signal
How it was run: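 Human foreskin fibroblast primary cells, 24 h chemical exposure; PAI-1 measured by ELISA. Bidirectional fitting relative to DMSO; parallel cultures stained with SRB for total protein to flag overt cytotoxicity.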

[7] = read-out: Intercellular Adhesion Molecule 1 (ICAM1), ICAM1 (gene 3383); test: BSK_KF3CT_ICAM1: BioMAP Diversity Plus: KF3CT Assay for Intercellular Adhesion Molecule 1 (ICAM1) Biomarker Activity (AID 2283067); conditions: primary human keratinocytes with fibroblasts; actives raise or lower the signal
How it was run: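 Bidirectional curve fitting against a DMSO baseline was applied to ICAM-1 ELISA signal from primary human skin co-cultures harvested 24 h after treatment, with SRB staining of parallel wells for overt cytotoxicity.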

[8] = read-out: Interferon-gamma inducible Protein 10 (IP10), CXCL10 (gene 3627); test: BSK_KF3CT_IP10: BioMAP Diversity Plus: KF3CT Assay for Interferon-gamma inducible Protein 10 (IP10) Biomarker Activity (AID 2283068); conditions: primary human keratinocytes with fibroblasts; actives raise or lower the signal
How it was run: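 ELISA read-out of IP-10 after 24 h chemical dosing of human skin primary co-culture (keratinocytes, foreskin fibroblasts). Gain or loss of signal relative to DMSO, bidirectional curve fit.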

[9] = BSK_KF3CT_SRB: Viability Assessment in the BioMAP Diversity Plus: KF3CT Assay (AID 2283069); conditions: primary human keratinocytes with fibroblasts;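 also: total protein by sulforhodamine B staining as a cytotoxicity measure; read 24 h after compound addition; fitted for both signal gain and loss against DMSO baseline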
How it was run: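 Human keratinocyte and foreskin fibroblast co-culture exposed to chemical for 24 h. Total protein measured in parallel cultures by 0.1% sulforhodamine B staining after 10% TCA fixation, read at 560 nm; bidirectional fit relative to DMSO.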

[10] = read-out: Interleukin-1 alpha (IL1a), IL1A (gene 3552); test: BSK_KF3CT_IL1a: BioMAP Diversity Plus: KF3CT Assay for Interleukin-1 alpha (IL1a) Biomarker Activity (AID 2283070); conditions: primary human keratinocytes with fibroblasts; actives raise or lower the signal
How it was run: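 Primary human keratinocyte plus foreskin fibroblast co-culture, dosed and measured at 24 h in 96-well plates. IL-1a level quantified by ELISA; bidirectional fit relative to DMSO.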

| SMILES | outcome [1] | outcome [2] | outcome [3] | outcome [4] | outcome [5] | outcome [6] | outcome [7] | outcome [8] | outcome [9] | outcome [10] | AC50 [5] | AC50 [1] | AC50 [2] | AC50 [3] | AC50 [4] | AC50 [6] | AC50 [7] | AC50 [8] | AC50 [9] | AC50 [10] |
| --- | --- | --- | --- | --- | --- | --- | --- | --- | --- | --- | --- | --- | --- | --- | --- | --- | --- | --- | --- | --- |
| COC(=O)Nc1nc2ccccc2[nH]1 | inactive | inactive | inactive | inactive | inactive | inactive | inactive | inactive | inactive | inactive | – | – | – | – | – | – | – | – | – | – |
| Cc1ccc([N+](=O)[O-])cc1 | inactive | inactive | inactive | inactive | inactive | inactive | inactive | inactive | inactive | inactive | – | – | – | – | – | – | – | – | – | – |
| Nc1ccc(N=Nc2ccccc2)cc1 | inactive | inactive | inactive | inactive | – | inactive | inactive | inactive | inactive | inactive | 20 µM (active) | – | – | – | – | – | – | – | – | – |
| CCCSC(=O)N(CCC)CCC | inactive | inactive | inactive | inactive | inactive | inactive | inactive | inactive | inactive | inactive | – | – | – | – | – | – | – | – | – | – |
| CCNS(=O)(=O)C(F)(F)C(F)(F)C(F)(F)C(F)(F)C(F)(F)C(F)(F)C(F)(F)C(F)(F)F | – | inactive | – | inactive | – | – | inactive | – | inactive | inactive | 5.73 µM (active) and 13.5 µM (active) | 28.8 µM (active) and 44.8 µM (active) and 47.8 µM (active) | 47.2 µM (active) and 53.5 µM (active) | 19.3 µM (active) and 28.3 µM (active) and 36 µM (active) | 49.2 µM (active) and 49.6 µM (active) | 30.1 µM (active) and 23.3 µM (active) and 47.3 µM (active) | 46.2 µM (active) | 20.9 µM (active) and 30.5 µM (active) and 43.7 µM (active) | 46.1 µM (active) | 41.5 µM (active) and 47.7 µM (active) |
| CCCCCCCCCCCCCN1CC(C)OC(C)C1 (centres undefined) | inactive | inactive | inactive | inactive | inactive | inactive | inactive | inactive | inactive | inactive | – | – | – | – | – | – | – | – | – | – |
| CCCCC(CC)COC(=O)c1ccc(C(=O)OCC(CC)CCCC)c(C(=O)OCC(CC)CCCC)c1 (centres undefined) | inactive | inactive | inactive | inactive | inactive | inactive | inactive | inactive | inactive | inactive | – | – | – | – | – | – | – | – | – | – |
| Cc1ccc(N)cc1 | inactive | inactive | inactive | inactive | inactive | inactive | inactive | inactive | inactive | inactive | – | – | – | – | – | – | – | – | – | – |
| Nc1cc(Cl)cc(C(=O)O)c1Cl | inactive | inactive | inactive | inactive | inactive | inactive | inactive | inactive | inactive | inactive | – | – | – | – | – | – | – | – | – | – |
| CC(C)(C)OOC(C)(C)CCC(C)(C)OOC(C)(C)C | inactive | inactive | inactive | inactive | inactive | inactive | inactive | inactive | inactive | inactive | – | – | – | – | – | – | – | – | – | – |
| [As]#[In] | inactive | inactive | inactive | inactive | inactive | inactive | inactive | inactive | inactive | inactive | – | – | – | – | – | – | – | – | – | – |
| Oc1ccc2ccc3cccc4ccc1c2c34 | – | inactive | – | inactive | – | – | inactive | – | inactive | – | 8.34 µM (active) | 20 µM (active) | – | 7.57 µM (active) | – | 22.5 µM (active) | – | 26.7 µM (active) | – | 20 µM (active) |
| CN(C)C(=O)Nc1ccc(Cl)cc1 | inactive | inactive | inactive | inactive | inactive | inactive | inactive | inactive | inactive | inactive | – | – | – | – | – | – | – | – | – | – |
| Clc1ccccc1Cl | inactive | inactive | inactive | inactive | inactive | inactive | inactive | inactive | inactive | – | – | – | – | – | – | – | – | – | – | – |
| OCCCl | inactive | inactive | inactive | inactive | inactive | inactive | inactive | inactive | inactive | inactive | – | – | – | – | – | – | – | – | – | – |
| O=P(OCCCl)(OCCCl)OCCCl | inactive | inactive | inactive | inactive | inactive | inactive | inactive | inactive | inactive | inactive | – | – | – | – | – | – | – | – | – | – |
| O=C(Nc1ccccc1)c1ccccc1I | inactive | inactive | inactive | inactive | inactive | inactive | inactive | inactive | inactive | inactive | – | – | – | – | – | – | – | – | – | – |
| CN(C)c1ccc(C(=O)c2ccc(N(C)C)cc2)cc1 | inactive | inactive | inactive | inactive | inactive | inactive | inactive | inactive | inactive | inactive | – | – | – | – | – | – | – | – | – | – |
| CC(C)(C)C(O)(CCc1ccc(Cl)cc1)Cn1cncn1 (centres undefined) | inactive | inactive | inactive | inactive | inactive | inactive | inactive | inactive | inactive | inactive | – | – | – | – | – | – | – | – | – | – |
| N#CC(Br)(Br)C(N)=O | inactive | inactive | inactive | inactive | inactive | inactive | inactive | inactive | inactive | inactive | – | – | – | – | – | – | – | – | – | – |
